# Experimental data reported in ChEMBL document CHEMBL3988442, “University of Dundee, Small-Polar-MMV Screening Library” (2021).
# For some assays here: Potency and affinity values are given separately.
# Tests used:
# Set-up in all cases: scale not given: direction of the effect not stated beside the values
# [1] = molecular target: Protein translocase subunit SecA (Escherichia coli (strain K12)) (UniProt P10408); experiment: Assay to Identify E. coli SecA ATPase Inhibitors; type: functional; details: 30 µM
# Chain of Protein translocase subunit SecA (Escherichia coli (strain K12)) (P10408 whole entry): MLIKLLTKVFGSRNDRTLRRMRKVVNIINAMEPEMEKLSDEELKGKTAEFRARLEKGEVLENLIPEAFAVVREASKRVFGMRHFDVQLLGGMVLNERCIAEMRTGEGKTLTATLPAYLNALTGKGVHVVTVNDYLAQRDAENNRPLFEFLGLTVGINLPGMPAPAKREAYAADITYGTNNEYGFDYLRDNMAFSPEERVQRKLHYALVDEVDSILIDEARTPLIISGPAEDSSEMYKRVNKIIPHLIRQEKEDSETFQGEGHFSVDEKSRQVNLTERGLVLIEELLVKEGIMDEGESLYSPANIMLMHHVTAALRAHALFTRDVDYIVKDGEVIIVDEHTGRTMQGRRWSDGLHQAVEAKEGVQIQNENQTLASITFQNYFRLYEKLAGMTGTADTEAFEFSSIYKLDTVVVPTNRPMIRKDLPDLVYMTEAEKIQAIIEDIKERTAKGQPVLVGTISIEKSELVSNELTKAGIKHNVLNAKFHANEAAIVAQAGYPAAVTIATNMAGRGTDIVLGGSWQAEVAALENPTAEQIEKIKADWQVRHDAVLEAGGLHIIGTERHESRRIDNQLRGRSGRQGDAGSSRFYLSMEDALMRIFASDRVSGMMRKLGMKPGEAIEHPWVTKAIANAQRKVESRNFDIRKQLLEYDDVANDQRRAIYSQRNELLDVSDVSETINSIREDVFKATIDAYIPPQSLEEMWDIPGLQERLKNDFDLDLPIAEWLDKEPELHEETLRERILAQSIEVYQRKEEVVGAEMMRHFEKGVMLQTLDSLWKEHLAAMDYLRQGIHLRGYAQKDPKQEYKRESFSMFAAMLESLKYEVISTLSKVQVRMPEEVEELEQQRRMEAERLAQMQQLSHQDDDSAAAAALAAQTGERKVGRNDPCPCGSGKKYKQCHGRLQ
# [2] = molecular target: T1, Ubiquitin-activating enzyme e1, putative (Leishmania donovani (strain BPK282A1)) (UniProt E9BSI1); experiment: Leishmania donovani Ubiquitin Activating Enzyme (LdE1); type: functional; details: 30 µM
# T1 sequence (whole entry): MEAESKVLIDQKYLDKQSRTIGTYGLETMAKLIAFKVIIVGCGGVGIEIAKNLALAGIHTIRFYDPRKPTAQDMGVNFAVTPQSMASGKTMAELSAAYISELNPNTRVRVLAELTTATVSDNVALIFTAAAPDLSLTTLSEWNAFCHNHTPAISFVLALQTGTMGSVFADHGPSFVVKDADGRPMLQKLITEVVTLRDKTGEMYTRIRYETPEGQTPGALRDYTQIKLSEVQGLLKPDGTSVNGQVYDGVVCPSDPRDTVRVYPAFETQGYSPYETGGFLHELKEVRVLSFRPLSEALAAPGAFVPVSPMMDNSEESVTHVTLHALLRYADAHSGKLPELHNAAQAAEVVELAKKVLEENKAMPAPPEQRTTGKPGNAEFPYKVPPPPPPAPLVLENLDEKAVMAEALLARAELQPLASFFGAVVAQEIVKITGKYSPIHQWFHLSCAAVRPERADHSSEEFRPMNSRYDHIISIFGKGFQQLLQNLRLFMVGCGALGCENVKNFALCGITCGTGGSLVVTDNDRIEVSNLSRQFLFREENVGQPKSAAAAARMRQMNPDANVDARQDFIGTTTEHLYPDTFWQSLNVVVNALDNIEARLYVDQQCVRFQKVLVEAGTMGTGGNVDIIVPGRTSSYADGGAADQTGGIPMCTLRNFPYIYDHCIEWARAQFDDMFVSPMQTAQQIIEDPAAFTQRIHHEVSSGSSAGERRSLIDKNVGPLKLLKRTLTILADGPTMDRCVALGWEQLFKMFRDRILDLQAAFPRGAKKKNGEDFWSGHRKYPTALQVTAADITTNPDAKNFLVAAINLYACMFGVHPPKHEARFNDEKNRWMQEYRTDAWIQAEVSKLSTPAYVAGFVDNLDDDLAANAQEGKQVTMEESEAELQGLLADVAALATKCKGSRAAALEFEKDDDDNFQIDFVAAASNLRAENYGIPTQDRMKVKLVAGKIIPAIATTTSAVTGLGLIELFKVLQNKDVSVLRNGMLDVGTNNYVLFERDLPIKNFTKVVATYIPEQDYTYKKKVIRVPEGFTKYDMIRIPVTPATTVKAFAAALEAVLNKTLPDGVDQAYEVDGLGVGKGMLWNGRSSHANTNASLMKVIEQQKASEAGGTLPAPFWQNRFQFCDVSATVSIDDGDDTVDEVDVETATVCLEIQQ
# [3] = molecular target: Sialic acid-binding Ig-like lectin 9 (Homo sapiens) (UniProt Q9Y336); experiment: Hs-Siglec9 ALPHAscreen SOP 20170721; details: 10 µM
# Chain of Sialic acid-binding Ig-like lectin 9 (Homo sapiens) (Q9Y336 whole entry): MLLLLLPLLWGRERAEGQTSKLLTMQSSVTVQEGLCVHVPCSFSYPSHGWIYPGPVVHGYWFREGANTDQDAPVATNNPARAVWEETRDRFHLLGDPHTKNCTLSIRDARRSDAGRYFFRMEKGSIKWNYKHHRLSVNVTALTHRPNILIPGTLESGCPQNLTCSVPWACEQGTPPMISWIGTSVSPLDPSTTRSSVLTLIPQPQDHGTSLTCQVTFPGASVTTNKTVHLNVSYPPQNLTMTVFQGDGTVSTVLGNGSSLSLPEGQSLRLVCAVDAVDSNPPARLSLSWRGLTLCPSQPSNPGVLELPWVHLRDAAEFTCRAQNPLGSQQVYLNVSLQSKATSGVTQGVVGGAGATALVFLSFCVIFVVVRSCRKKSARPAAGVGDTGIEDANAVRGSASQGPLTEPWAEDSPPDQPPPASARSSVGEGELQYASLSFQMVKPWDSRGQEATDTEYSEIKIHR
# Trypanosoma cruzi = experiment: Trypanosoma cruzi phosphomannomutase and mannose-1-phosphate guanylyltransferase assay; type: functional; details: 10 µM
# [4] = molecular target: T2, Arginase-2, mitochondrial (Homo sapiens) (UniProt P78540); experiment: in vitro enzyme assay to detect the production of urea directly proportional to the activity of Arginase II; type: functional; details: 33.3 µM; also: in the data most compounds retested in dose-response had high values
# T2 sequence (whole entry): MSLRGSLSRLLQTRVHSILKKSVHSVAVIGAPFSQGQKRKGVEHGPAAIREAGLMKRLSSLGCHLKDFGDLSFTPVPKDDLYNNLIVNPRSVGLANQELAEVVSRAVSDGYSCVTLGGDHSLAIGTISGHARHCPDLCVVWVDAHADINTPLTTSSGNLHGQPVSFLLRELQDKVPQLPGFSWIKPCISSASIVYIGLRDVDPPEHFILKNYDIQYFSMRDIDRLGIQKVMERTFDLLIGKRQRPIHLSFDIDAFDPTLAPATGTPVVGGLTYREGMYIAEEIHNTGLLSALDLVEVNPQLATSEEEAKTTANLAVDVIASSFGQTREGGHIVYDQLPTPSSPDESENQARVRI
# [5] = molecular target: T3, Proteasome subunit beta (Trypanosoma cruzi) (UniProt O96673); experiment: Trypanosoma cruzi proteasome chymotrypsin-like activity (TcProtChymo) assay.; also: in the data most compounds retested in dose-response had high values; type: functional; details: 9.37 µM
# T3 sequence (whole entry): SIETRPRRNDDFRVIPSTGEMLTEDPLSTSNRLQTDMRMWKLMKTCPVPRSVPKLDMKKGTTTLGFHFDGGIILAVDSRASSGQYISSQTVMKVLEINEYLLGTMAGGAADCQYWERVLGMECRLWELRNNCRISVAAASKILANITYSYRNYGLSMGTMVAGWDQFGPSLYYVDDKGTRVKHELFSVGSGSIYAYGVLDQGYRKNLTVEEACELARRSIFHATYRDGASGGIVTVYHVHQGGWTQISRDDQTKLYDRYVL
# Homo sapiens = species on record: Homo sapiens; experiment: To identify inhibition of the IFN signalling (Jak-Stat) pathway via expression of an eGFP reporter gene under the control of an IFN-stimulated response element (ISRE) containing MxA promoter.; type: functional; details: 30 µM
# [6] = molecular target: T4, Tyrosyl-tRNA synthetase, putative (Trypanosoma cruzi (strain CL Brener)) (UniProt Q4DSP6); experiment: Trypanosoma cruzi tyrosyl tRNA synthetase (TcYRS) _High Tyrosine SOP; type: functional; details: 30 µM; also: in the data most compounds retested in dose-response had high values
# T4 sequence (whole entry): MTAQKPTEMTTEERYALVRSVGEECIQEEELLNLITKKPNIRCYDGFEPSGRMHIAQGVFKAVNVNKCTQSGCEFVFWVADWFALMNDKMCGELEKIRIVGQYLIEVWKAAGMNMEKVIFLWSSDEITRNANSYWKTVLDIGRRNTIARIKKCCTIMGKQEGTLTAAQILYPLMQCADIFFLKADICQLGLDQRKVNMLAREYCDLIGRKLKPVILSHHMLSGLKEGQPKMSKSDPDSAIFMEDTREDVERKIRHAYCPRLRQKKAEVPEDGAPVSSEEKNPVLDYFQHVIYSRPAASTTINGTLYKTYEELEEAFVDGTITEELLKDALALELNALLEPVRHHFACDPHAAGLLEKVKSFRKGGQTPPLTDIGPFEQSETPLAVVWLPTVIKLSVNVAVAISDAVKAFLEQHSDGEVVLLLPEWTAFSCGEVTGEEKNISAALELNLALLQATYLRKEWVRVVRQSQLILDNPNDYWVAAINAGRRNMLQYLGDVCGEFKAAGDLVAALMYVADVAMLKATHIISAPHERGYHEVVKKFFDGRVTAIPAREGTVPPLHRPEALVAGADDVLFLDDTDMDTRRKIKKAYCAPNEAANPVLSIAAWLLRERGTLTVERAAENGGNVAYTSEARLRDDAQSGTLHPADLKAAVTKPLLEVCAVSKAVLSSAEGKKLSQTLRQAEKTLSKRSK
# [7] = molecular target: T4, Tyrosyl-tRNA synthetase, putative (Trypanosoma cruzi (strain CL Brener)); experiment: Trypanosoma cruzi tyrosyl tRNA synthetase (TcYRS) SOP; type: functional; details: 30 µM
# [8] = molecular target: Chromo domain-containing protein 1 (Saccharomyces cerevisiae (strain ATCC 204508 / S288c) (Baker's yeast)) (UniProt P32657); experiment: ScCHD-1 Enzyme Inhibition Assay; type: functional; details: 30 µM; also: in the data most compounds retested in dose-response had high values
# Chain of Chromo domain-containing protein 1 (Saccharomyces cerevisiae (strain ATCC 204508 / S288c) (Baker's yeast)) (P32657 whole entry, the tested form may be a part): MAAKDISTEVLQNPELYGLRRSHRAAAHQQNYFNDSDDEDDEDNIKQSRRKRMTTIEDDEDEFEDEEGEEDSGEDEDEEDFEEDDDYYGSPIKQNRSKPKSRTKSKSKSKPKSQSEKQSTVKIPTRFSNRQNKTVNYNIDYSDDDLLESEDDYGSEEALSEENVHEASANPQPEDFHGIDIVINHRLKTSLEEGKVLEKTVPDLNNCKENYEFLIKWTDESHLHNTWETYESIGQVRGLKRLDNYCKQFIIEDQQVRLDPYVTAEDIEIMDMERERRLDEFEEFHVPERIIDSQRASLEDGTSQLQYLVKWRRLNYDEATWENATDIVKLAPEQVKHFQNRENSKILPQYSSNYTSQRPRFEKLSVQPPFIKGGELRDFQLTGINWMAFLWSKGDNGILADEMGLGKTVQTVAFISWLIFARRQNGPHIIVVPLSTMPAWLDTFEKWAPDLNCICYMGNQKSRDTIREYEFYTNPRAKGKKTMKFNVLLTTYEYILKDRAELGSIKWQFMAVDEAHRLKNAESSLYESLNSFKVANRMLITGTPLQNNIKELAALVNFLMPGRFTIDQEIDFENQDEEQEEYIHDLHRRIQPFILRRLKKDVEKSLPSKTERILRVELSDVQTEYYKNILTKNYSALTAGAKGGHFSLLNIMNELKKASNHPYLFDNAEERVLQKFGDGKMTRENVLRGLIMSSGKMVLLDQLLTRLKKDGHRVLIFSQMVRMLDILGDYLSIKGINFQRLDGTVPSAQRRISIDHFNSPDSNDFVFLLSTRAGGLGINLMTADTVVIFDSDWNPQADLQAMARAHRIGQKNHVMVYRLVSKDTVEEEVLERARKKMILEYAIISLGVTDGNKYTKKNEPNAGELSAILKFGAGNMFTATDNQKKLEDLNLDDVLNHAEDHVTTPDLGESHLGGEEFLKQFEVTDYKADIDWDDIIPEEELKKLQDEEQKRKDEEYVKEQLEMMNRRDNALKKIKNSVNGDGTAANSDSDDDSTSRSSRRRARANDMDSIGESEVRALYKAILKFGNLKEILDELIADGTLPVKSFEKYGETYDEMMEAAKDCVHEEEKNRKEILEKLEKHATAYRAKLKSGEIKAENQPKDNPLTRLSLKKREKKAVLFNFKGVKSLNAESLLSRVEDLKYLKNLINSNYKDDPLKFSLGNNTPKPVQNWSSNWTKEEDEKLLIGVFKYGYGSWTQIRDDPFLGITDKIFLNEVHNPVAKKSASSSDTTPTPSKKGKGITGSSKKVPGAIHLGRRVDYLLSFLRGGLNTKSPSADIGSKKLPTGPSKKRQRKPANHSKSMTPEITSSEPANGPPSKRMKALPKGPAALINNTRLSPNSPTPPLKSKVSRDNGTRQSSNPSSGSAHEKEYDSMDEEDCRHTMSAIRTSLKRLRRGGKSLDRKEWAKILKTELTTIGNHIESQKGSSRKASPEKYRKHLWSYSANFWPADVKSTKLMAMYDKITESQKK
Compound,Percent Effect [1],Percent Effect [2],Percent Effect [3],Percent Effect (Trypanosoma cruzi),Percent Effect [4],Percent Effect [5],Percent Effect (Homo sapiens),Percent Effect [6],Percent Effect [7],Percent Effect [8]
CN(Cc1ccccc1)CC(O)Cn1cnc2ccccc2c1=O (stereo not given),-0.933%,2.56%,0.642%,4.79%,9.84%,-2.13%,12.8%,0.478%,6.02%,0.379%
Cc1cc(NC(=O)NCC2CCOC2)no1 (stereo not given),0.735%,10.7%,0.0318%,-6.63%,9.76%,5%,5.61%,4.74%,7.69%,-11.3%
CC(C)=CCN1CCC(c2nccn2Cc2cscn2)CC1,-6.89%,5.41%,7.33%,9.8%,-5.94%,9.07%,-16%,6.92%,14.6%,-4.64%
COc1cccc(CN2CCCC3(CCN(C(=O)c4ccco4)C3)C2)c1 (stereo not given),-3.23%,9.09%,0.7%,0.563%,5.02%,17.8%,5.54%,14.5%,15%,-3.31%
CC(C)NC(=O)CC1COC2(CCN(Cc3cccs3)CC2)C1 (stereo not given),-3.1%,16.9%,-2.18%,-3.19%,1.37%,4.89%,-2.98%,4.83%,7.5%,-13.3%
O=C(c1cc(Cl)c2c(c1)OCCO2)N1CCCC(n2cncn2)C1 (stereo not given),-2.53%,-5.33%,5.05%,0.402%,1.77%,1.78%,6.76%,-0.526%,0%,2.59%
O=C(CC1CCCC1)N1C[C@@H]2CCN(c3cccnc3)C[C@@H]2C1,-3.01%,3.9%,3.29%,-3.94%,2.28%,19.3%,35.3%,2.9%,0%,-2.18%
CC(C)(C)C(O)CN1CCN(C(=O)c2cccc3[nH]ncc23)CC1 (stereo not given),-8.1%,20.5%,-18.1%,4.41%,-0.41%,20.4%,1.83%,3.35%,22.9%,22.1%
